100 molecules from PubChem BioAssay AID1347418 (Sanford-Burnham Center for Chemical Genomics, 2020) can be followed below.

Hit rate of the full screen: of about 1,300 compounds, about 750 (58%) were called active. Some of the results follow. A number with no mark means an inactive call.

Chain of Sulfhydryl oxidase 1 (Homo sapiens) (O00391 whole entry, looked up): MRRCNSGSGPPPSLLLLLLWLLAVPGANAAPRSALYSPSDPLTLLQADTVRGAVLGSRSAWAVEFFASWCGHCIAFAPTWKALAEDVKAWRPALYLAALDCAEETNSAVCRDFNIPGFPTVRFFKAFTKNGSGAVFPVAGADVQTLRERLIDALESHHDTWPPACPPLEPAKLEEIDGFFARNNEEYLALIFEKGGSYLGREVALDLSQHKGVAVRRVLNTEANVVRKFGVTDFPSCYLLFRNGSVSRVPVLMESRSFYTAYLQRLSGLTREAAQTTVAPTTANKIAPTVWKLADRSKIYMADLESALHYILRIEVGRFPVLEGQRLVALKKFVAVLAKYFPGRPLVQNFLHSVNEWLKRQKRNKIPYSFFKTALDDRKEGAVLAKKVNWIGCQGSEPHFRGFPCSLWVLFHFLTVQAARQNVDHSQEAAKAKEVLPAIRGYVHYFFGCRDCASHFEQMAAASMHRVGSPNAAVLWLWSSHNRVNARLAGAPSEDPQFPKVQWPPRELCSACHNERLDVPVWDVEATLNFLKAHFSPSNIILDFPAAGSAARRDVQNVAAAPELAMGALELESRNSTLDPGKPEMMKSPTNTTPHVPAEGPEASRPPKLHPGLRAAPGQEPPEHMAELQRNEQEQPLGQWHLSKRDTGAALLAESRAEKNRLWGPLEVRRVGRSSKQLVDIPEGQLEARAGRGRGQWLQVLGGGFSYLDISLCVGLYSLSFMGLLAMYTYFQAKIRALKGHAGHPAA

This test addresses Sulfhydryl oxidase 1 (Homo sapiens) (UniProt O00391). The experiment in a line: inhibition of human sulfhydryl oxidase QSOX1 – biochemical, ROS-Glo H2O2 luminescence, HTS, primary screen (AID 1347418). The conditions noted are these: recombinant QSOX1, ROS-Glo H2O2 luminescence; at 12.5 µM; hits give high values; active = any value above zero.
The term inhibition denotes the drop in the measured response relative to a control, in per cent. For `O=C(Nc1ccncc1)c1cc([N+](=O)[O-])ccc1Cl`, the inhibition is -4.2%.

In the case of `CC[C@H](C)C(=O)O[C@H]1CCC=C2C=C[C@H](C)[C@H](CC[C@@H]3C[C@@H](O)CC(=O)O3)[C@H]21`, the inhibition was -6.8%.

For the molecule `COc1cc(N)c(Cl)cc1C(=O)OCCN1CCCCC1`, the inhibition is 0.5% (active).

Turning to `O=C(c1ccc2c(c1)OCCO2)N1CCCCC1`, the inhibition was 4.8% (active).

As to `S=C([S-])OC1CC2C[C+]1C1CCCC21` (stereo not given), the inhibition was -1.8%.

Regarding `Cn1cc(C(F)(F)F)nc1-c1ccc(OCC(O)CNCCOc2ccc(O)c(C(N)=O)c2)cc1` (stereo not given), the inhibition was 5.6% (active).

For `CCC(C)N(C)C(=O)c1cc2ccccc2c(-c2ccccc2Cl)n1` (stereo not given), the inhibition was -1.2%.

In the case of `O=C(O)/C=C/c1ccc(O)c(O)c1`, the inhibition was 9.6% (active).

Consider `CC(=O)[C@]1(O)Cc2c(O)c3c(c(O)c2[C@@H](O[C@H]2C[C@H](N)[C@H](O)[C@H](C)O2)C1)C(=O)c1ccccc1C3=O`, for which the inhibition was -0.7%.

As for `CCN(CC)CCNC(=O)c1ccc(NS(C)(=O)=O)cc1`, the inhibition is -0.3%.

As to `Cc1cccc(C#Cc2ccccc2)n1`, the inhibition was 2.9% (active).

Take `N[C@@H](Cn1ccc(=O)c(O)c1)C(=O)O`: the inhibition was -3.8%.

Consider `O=C(O)CCc1ccc(NCc2cccc(Oc3ccccc3)c2)cc1`, for which the inhibition was 13.1% (active).

`COc1ccc2c(c1)c(CC(=O)O)c(C)n2C(=O)c1ccc(Cl)cc1`: the inhibition is 4.9% (active).

Regarding `O=C1c2c(O)ccc(O)c2C(=O)c2c(NCCNCCO)ccc(NCCNCCO)c21`, the inhibition was 42% (active).

On to `O=C(O)c1ccccc1Nc1ccccc1`, for which the inhibition is 42.7% (active).

For the molecule `NC(=O)c1cn(Cc2c(F)cccc2F)nn1`, the inhibition is 1.3% (active).

Consider `CC(C)(C)[C@]1(O)CCN2C[C@H]3c4ccccc4CCc4cccc(c43)[C@@H]2C1`, for which the inhibition was -0.1%.

For `NCCCCN=C(N)N`, the inhibition was 2.1% (active).

Turning to `CC(C)Cn1c(=O)n(C)c(=O)c2[nH]cnc21`, the inhibition is 1.8% (active).

`C=C1N=C(N=NC2=C(S(=O)(=O)[O-])[C+]=C(S(=O)(=O)[O-])[C+]=C2)[C+](COP(=O)([O-])O)C(C=O)=C1O`: the inhibition was -3.7%.

As to `COc1ccc2c(c1)CCC1C2CC[C@@]2(C)C1CC[C@@H]2NCCCCCCN1C(=O)C=CC1=O` (stereo not given in full), the inhibition is -7.4%.

Turning to `CN1Cc2c(N)cccc2C(c2ccccc2)C1` (stereo not given), the inhibition was 5.3% (active).

As for `CC(CCc1ccc(O)cc1)NCCc1ccc(O)c(O)c1` (stereo not given), the inhibition is 17.1% (active).

For the molecule `c1ccc(CN2CCC3(CCCc4ccccc43)CC2)cc1`, the inhibition was 3.6% (active).

Turning to `Clc1nccc2c1ccc1ccccc12`, the inhibition is -1.8%.

Take `CCN(CC)CCNC(=O)c1ccc(NC(C)=O)cc1`: the inhibition is 0.3% (active).

For `OCC1O[C@H]([S-])[C@@H](O)C(O)[C@@H]1O.[Au+]` (stereo not given in full), the inhibition was 2.4% (active).

For `C=C1C[C@@]23CC[C@H]4[C@@](C)(CCC[C@@]4(C)C(=O)O)[C@@H]2CC[C@]1(O)C3`, the inhibition is -3.8%.

Consider `NC(=O)C1=C[N+](=C2OC(COP(=O)(O)OP(=O)([O-])OC[C@H]3O[C@@H](n4cnc5c(N)ncnc54)C(OP(=O)(O)O)[C@H]3O)C(O)C2O)C=CC1` (stereo not given in full), for which the inhibition is -0.9%.

On to `CN1C2CC(OC(=O)[C@H](CO)c3ccccc3)CC1C1OC12` (stereo not given in full), for which the inhibition is -3.1%.

Regarding `COC(=O)[C@H](NC(=O)c1cc(-c2ccccc2)nc2ccccc12)c1ccccc1`, the inhibition was 4.9% (active).

In the case of `CC(CN1c2ccccc2Sc2ccccc21)N(C)C` (stereo not given), the inhibition was 43.7% (active).

For the molecule `CCCCCCCCCCCCCCCCCCOC[C@H](COP(=O)([O-])OCC[N+](C)(C)C)OC`, the inhibition is 3.3% (active).

In the case of `C[C@]12CCC(=O)C=C1CC[C@@H]1[C@@H]2C(=O)C[C@@]2(C)[C@H]1CC[C@]2(O)C(=O)CO`, the inhibition was 4.5% (active).

Turning to `Cn1cnc2c(NCc3ccccc3)nc(NCCO)nc21`, the inhibition is 1.3% (active).

For the molecule `CC1=C(C)C(=O)C(CCCCC#CCCCC#CCO)=C(C)C1=O`, the inhibition is 5.7% (active).

Turning to `CCC1(O)CC2CN(CCc3c([nH]c4ccccc34)[C@@](C(=O)OC)(c3cc4c(cc3OC)N(C)C3[C@]45CCN4CC=C[C@@](CC)([C@@H](OC(C)=O)[C@]3(O)C(=O)OC)[C@H]45)C2)C1` (stereo not given in full), the inhibition was 6.7% (active).

For the molecule `O=c1[nH]ccc2c(O)cccc12`, the inhibition was 4.1% (active).

In the case of `CCN(CC)C(C)CN1c2ccccc2Sc2ccccc21` (stereo not given), the inhibition was 50.6% (active).

For the molecule `CCCn1c(=O)c(C)cn2nc(N)nc12`, the inhibition is 4.5% (active).

Consider `NC[C@H](O)c1ccc(O)c(O)c1`, for which the inhibition is 9.5% (active).

For `C=CC(N)CCC(=O)O` (stereo not given), the inhibition was 0.6% (active).

`CC(O)C(O)[C@H]1CNc2nc(N)[nH]c(=O)c2N1` (stereo not given in full): the inhibition was 1.5% (active).

As to `Cn1c(=O)c2c(nc(/C=C/c3cccc(Cl)c3)n2C)n(C)c1=O`, the inhibition is 11.3% (active).

For the molecule `C=CCNc1ncnc2ccc(Br)cc12`, the inhibition was -1.1%.

Turning to `CCCC(=O)NCCc1c2n(c3ccc(OC)cc13)CCCc1ccccc1-2`, the inhibition is 15% (active).

With `COc1cc(SC)ccc1C(=O)N1CCC(Cc2ccccc2)CC1`, the inhibition is 1.4% (active).

Regarding `COc1ccc(Cc2nccc3cc(OC)c(OC)cc23)cc1OC`, the inhibition was 3.3% (active).

In the case of `CC1=C(C(=O)O)N2C(=O)[C@@H](NC(=O)C(N)c3ccccc3)[C@H]2SC1` (stereo not given in full), the inhibition is 2.2% (active).

Consider `[N-]=[N+]=Nc1ccc(C(=O)CSC[C@H](NC(=O)CC[C@H](N)C(=O)O)C(=O)NCC(=O)O)cc1`, for which the inhibition was 6.8% (active).

As to `CC(=O)N[C@@H](Cc1c[nH]c2ccccc12)C(=O)OCc1cc(C(F)(F)F)cc(C(F)(F)F)c1`, the inhibition is 2% (active).

For `COc1cc(CC(=O)O)ccc1O`, the inhibition is 11% (active).

As to `CNc1ncnc2c1ncn2[C@@H]1O[C@H](CO)[C@H](O)C1O` (stereo not given in full), the inhibition is -6.8%.

`Nc1nc(SCc2ccc([N+](=O)[O-])cc2)c2ncn([C@@H]3O[C@H](CO)[C@H](O)C3O)c2n1` (stereo not given in full): the inhibition was 4.9% (active).

With `CN(C)CCC(c1ccccc1)c1ccccn1` (stereo not given), the inhibition was 1.1% (active).

On to `CC1=C(C(=O)O)N2C(=O)[C@@H](NC(=O)C(N)C3=CCC=CC3)[C@H]2SC1` (stereo not given in full), for which the inhibition was -1.3%.

For `Nc1nc2c(ncn2[C@@H]2O[C@H](CO)[C@@H](O)[C@@H]2O)c(=O)[nH]1`, the inhibition is -3.6%.

For `c1ccc(C2CN3CCSC3=N2)cc1` (stereo not given), the inhibition is 0.3% (active).

As to `CC(C)NC[C@H](O)COc1cccc2ccccc12`, the inhibition was -2.1%.

For the molecule `NC/C=C/C(=O)O`, the inhibition is -2.4%.

With `O=C1O/C(=C/Br)CCC1c1cccc2ccccc12` (stereo not given), the inhibition is 2.5% (active).

In the case of `O.O.[NH2-].[NH2-].[NH2-].[NH2-].[NH2-].[NH2-].[NH2-].[NH2-].[NH2-].[NH2-].[NH2-].[NH2-].[NH2-].[NH2-].[Ru].[Ru].[Ru]`, the inhibition is 20.7% (active).

With `CN1CCN(CCCN2c3ccccc3Sc3ccc(Cl)cc32)CC1`, the inhibition was 46.5% (active).

With `CCc1ccc2c(-c3cccc(Cl)c3)nc(=O)n(CC)c2n1`, the inhibition is -0.7%.

`Nc1nc(N)c2nc(CNc3ccc(C(=O)NC(CCC(=O)O)C(=O)O)cc3)cnc2n1` (stereo not given): the inhibition is 0.7% (active).

Take `CN1Cc2sccc2C(c2ccc(O)c(O)c2)C1` (stereo not given): the inhibition is 23.4% (active).

As to `Cc1nc2c(OCc3ccccc3)cccn2c1CC#N`, the inhibition is -7.9%.

Take `COC(=O)C(C)(N)Cc1ccc(O)cc1` (stereo not given): the inhibition was -0.8%.

For `O=C(O)/C=C/C(O)c1ccc(Cl)cc1` (stereo not given), the inhibition is -2.6%.

As for `CNCC(O)c1ccc(O)c(O)c1` (stereo not given), the inhibition was 2.8% (active).

Consider `Cc1nnc(SCC2=C(C(=O)O)N3C(=O)[C@@H](NC(=O)Cn4cnnn4)[C@H]3SC2)s1`, for which the inhibition was -3.9%.

As for `Cc1scc2c1N(C(=O)CN1CCN(C)CC1)c1ccccc1NC2=O`, the inhibition is 1.4% (active).

For the molecule `CCCn1c(=O)c2[nH]c(-c3ccc(OCC(=O)NCCN)cc3)nc2n(CCC)c1=O`, the inhibition is 0.5% (active).

Take `C[C@]12C=CC(=O)C=C1CC[C@H]1[C@@H]3C[C@@H](O)[C@](O)(C(=O)CO)[C@@]3(C)C[C@H](O)[C@@]12F`: the inhibition was -107%.

For the molecule `O=C(CCc1ccc(O)cc1)c1c(O)cc(O)cc1O`, the inhibition was 6.2% (active).

`N[C@@H](COP(=O)(O)O)C(=O)O`: the inhibition is -1.4%.

As to `CC(N)C(=O)OC(C)(C)Cc1ccc(Cl)cc1` (stereo not given), the inhibition is -3.5%.

For the molecule `COCCOC(=O)C1=C(C)NC(C)=C(C(=O)OC/C=C/c2ccccc2)C1c1cccc([N+](=O)[O-])c1` (stereo not given), the inhibition was 5.1% (active).

For `O=c1[nH]c(=O)c2nc3ccccc3nc2[nH]1`, the inhibition is 8% (active).

As for `Cc1ccc2nc(CN(CCN(Cc3nc4ccc(C)cc4[nH]3)Cc3nc4ccc(C)cc4[nH]3)Cc3nc4ccc(C)cc4[nH]3)[nH]c2c1`, the inhibition was -0.7%.

In the case of `CC(C)(C)NCC(O)COc1cccc2[nH]c(=O)[nH]c12` (stereo not given), the inhibition was 0.2% (active).

With `C[C@H](NC(CCc1ccccc1)C(=O)O)C(=O)N1CCC[C@H]1C(=O)O` (stereo not given in full), the inhibition was -2.6%.

`CC(=O)N1CCN(c2ccc(OC[C@H]3CO[C@](Cn4ccnc4)(c4ccc(Cl)cc4Cl)O3)cc2)CC1`: the inhibition was 9.3% (active).

Turning to `CC12C(=O)OC(=O)C1(C)C1CCC2O1` (stereo not given), the inhibition is -4%.

For the molecule `C=CCc1cccc(/C=N/NC(=O)CN2CCN(Cc3ccccc3)CC2)c1O`, the inhibition was -3.2%.

`CC(=O)C(C)=O`: the inhibition is 2.1% (active).

In the case of `O=C(NCCN1CCOCC1)c1ccc(Cl)cc1`, the inhibition was -3.4%.

As for `Fc1ccc(C(OCCCc2cnc[nH]2)c2ccc(F)cc2)cc1`, the inhibition was 4.3% (active).

With `Cc1nc2sccn2c(=O)c1CCN1CCC(=C(c2ccc(F)cc2)c2ccc(F)cc2)CC1`, the inhibition was 1.1% (active).

Consider `CC(=O)c1ccc(S(=O)(=O)NC(=O)NC2CCCCC2)cc1`, for which the inhibition is -5.7%.

Turning to `OCc1ccc(-c2nn(Cc3ccccc3)c3ccccc23)o1`, the inhibition was -2.6%.

In the case of `O=c1c(O)c(-c2ccc(O)c(O)c2)oc2cc(O)cc(O)c12`, the inhibition is 33.1% (active).

On to `CC(C)C[C@H](NC(=O)[C@@H](O)[C@H](N)Cc1ccccc1)C(=O)O`, for which the inhibition was 0.1% (active).

For `Nc1ncnc2n[nH]c(Nc3ccc(F)cc3)c12`, the inhibition is 19.7% (active).

Regarding `C[C@H]1O[C@@H](n2cc(F)c(=O)[nH]c2=O)[C@H](O)[C@@H]1O`, the inhibition is 4.5% (active).

For the molecule `CC(C)CC(NP(=O)(O)O[C@@H]1O[C@@H](C)[C@H](O)[C@@H](O)[C@H]1O)C(=O)NC(Cc1c[nH]c2ccccc12)C(=O)O` (stereo not given in full), the inhibition was 4.6% (active).

For `CCN(Cc1ccncc1)C(=O)C(CO)c1ccccc1` (stereo not given), the inhibition was -4.5%.

Consider `N#C/C(=C\c1ccc(O)c(O)c1)C(=O)NCc1ccccc1`, for which the inhibition is 26.3% (active).

As for `CC1(C)CCC=[N+]1[O-]`, the inhibition is -1.5%.
